Several values for one entry are separate records, joined by “and”; a condition that tells them apart may be missing. Identical values can stand only once. Inconclusive results are not listed. A structure can be active in one record and inactive in another. Activity calls are given as the source filed them. Unless noted, calls come from the whole dose curve; as a rule, active = well fitted curve in the direction sought with a large enough effect in the repeat runs; inconclusive = weak or mixed curves; inactive = no such curve, though single readings can be large; an effect the other way counts as inactive or inconclusive.
System: not listed separately
Assay: qHTS assay to identify small molecule antagonists of the thyroid receptor (TR) signaling pathway - cell viability counter screen (AID 743064); note: nearly all actives have a fitted effect of over 50% in size; note: potency is the fitted concentration of half-maximal effect
Conditions: GH3.TRE-Luc viability, CellTiter-Fluor, 24 h; series mostly up to 70.3 µM; activity change, negative = cytotoxic: at the top concentration
How it was run: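 Plate GH3.TRE-Luc cells; incubate 4 h at 37 °C; add compound, then T3 to 1 nM final; incubate 23.5 h; add CellTiter-Fluor; incubate 30 min at 37 °C, 5% CO2; read fluorescence.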
% is set by controls: 0 for no effect and ±100 for the full control effect.

Row | Structure (SMILES) | activity change, negative = cytotoxic | Potency
1 | CC(C)C(=O)OCCOc1ccccc1 | 13.9% (inactive) | 
2 | CC1=C2[C@@H]([C@H](C)CC[C@H]2/C=C(\C)C(=O)O)[C@H](O)C1 | -0.799% (inactive) | 
3 | CC(=O)OCCC1CCCCC1 | 4.32% (inactive) | 
4 | CC(C)C1CCC(C(=O)N[C@H](Cc2ccccc2)C(=O)O)CC1 (stereo partly specified) | -16.2% (inactive) | 
5 | CCCCCCC(O)CCOC(C)=O (stereo unspecified) | 17.5% [at 260 µM] (inactive) | 
6 | CC(C)N(C)C | -1.83% (inactive) | 
7 | CC(C)COC(=O)COc1cc(Cl)c(Cl)cc1Cl | -1.7% (inactive) | 
8 | O=CNNC=O | 7.73% [at 95 µM] (inactive) | 
9 | C=CC(=O)NC(C)C | -13.3% (inactive) | 
10 | CC1CCCC(=O)C1=O (stereo unspecified) | -8.75% (inactive) | 
11 | O=c1[nH]c2cc(C(F)(F)F)c(N3CCOCC3)cc2n(CP(=O)(O)O)c1=O | 7.56% (inactive) | 
12 | O=P(O)(O)Oc1ccccc1 | 13% (inactive) | 
13 | CCC(CO)(CO)CO | -0.814% [at 95 µM] (inactive) | 
14 | O=C(Nc1ccc(C(=O)O)c(O)c1)c1ccccc1 | 0.681% (inactive) | 
15 | O=C(CCS)OCC(COC(=O)CCS)(COC(=O)CCS)COC(=O)CCS | 7.64% (inactive) | 
16 | CC[C@H]1OC(=O)[C@H](C)[C@@H](O[C@H]2C[C@@](C)(OC)[C@@H](O)[C@H](C)O2)[C@H](C)[C@@H](O[C@@H]2O[C@H](C)C[C@H](N(C)C)[C@H]2O)[C@](C)(O)C[C@@H](C)/C(=N\OCOCCOC)[C@H](C)[C@@H](O)[C@]1(C)O |  | inactive and 32.1 µM (active)
17 | Cc1cccc2sc(N)nc12 | -0.667% [at 95 µM] (inactive) | 

System: not listed separately
Assay: qHTS assay to identify small molecule antagonists of the thyroid receptor (TR) signaling pathway (AID 743065); note: nearly all actives have a fitted effect of over 55% in size; note: potency is the fitted concentration of half-maximal effect
Conditions: GH3.TRE-Luc, T3-stimulated luciferase inhibition, 23.5 h; series mostly up to 70.3 µM; activity, negative = inhibition: at the top concentration
How it was run: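 GH3.TRE-Luc rat pituitary cells (two TREs driving luciferase) were dosed with compound, then stimulated with 1 nM T3 (final) for 23.5 h at 37 C. ONE-Glo luminescence was the read-out, with CellTiter-Fluor fluorescence as the cytotoxicity counter-screen.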

Row | Structure (SMILES) | Potency | activity, negative = inhibition
18 | C=CC(=O)O | inactive | 
19 | CN1C(CSCC(F)(F)F)Nc2cc(Cl)c(S(N)(=O)=O)cc2S1(=O)=O (stereo unspecified) |  | -11.9% (inactive)
20 | CC(C)(C)S |  | 1.68% [at 95 µM] (inactive)
21 | CNc1c2c(nn1C)CCCC2 |  | -0.132% (inactive)
22 | O=C(O)c1cccc(Oc2ccccc2)c1 |  | 2.23% (inactive)
23 | COc1cc(NS(=O)(=O)c2ccc(N)cc2)nc(C)n1 |  | -2.91% (inactive)
24 | O=C(NC(Cc1cc(=O)[nH]c2ccccc12)C(=O)O)c1ccc(Cl)cc1 (stereo unspecified) |  | 9.67% (inactive)
25 | CCCCCCCCCCCC(=O)OCC(O)CO (stereo unspecified) |  | -11.9% (inactive)
26 | Cc1cn([C@H]2C[C@H](F)[C@@H](CO)O2)c(=O)[nH]c1=O |  | 7.83% (inactive)
27 | CC(C)(O)CCc1ccccc1 |  | 7.88% (inactive)
28 | CC(C)CC(O)CC(C)C |  | 13% (inactive)
29 | Cc1ccc(N(CCO)CCO)cc1 |  | 10.1% (inactive)
30 | CCCCCCCCCCCCCCCC(=O)OCC |  | 14.8% (inactive)
31 | CC(C)(C)C1(CCc2ccc(Cl)cc2)CO1 (stereo unspecified) |  | 0.914% (inactive)
32 | Cc1ccc(S(=O)(=O)NC(=O)NC2CCCCC2)cc1 |  | 1.2% (inactive)
33 | O=C(O)CNC(=O)c1ccccc1I |  | 10.1% (inactive)
34 | ClC1=C(Cl)C1(Cl)Cl |  | 1.03% [at 95 µM] (inactive)
35 | OCC(CO)n1cnc(-c2ccc(F)cc2)c1-c1ccnc(Oc2ccccc2)n1 |  | -18.6% (inactive)
36 | CNC1CCCN(c2c(F)cc3c(=O)c(C(=O)O)cn(C4CC4)c3c2OC)C1 (stereo unspecified) |  | 2.28% (inactive)

Row | Structure (SMILES) | Potency | activity, negative = inhibition
37 | CC[C@H]1OC(=O)[C@H](C)[C@@H](O[C@H]2C[C@@](C)(OC)[C@@H](O)[C@H](C)O2)[C@H](C)[C@@H](O[C@@H]2O[C@H](C)C[C@H](N(C)C)[C@H]2O)[C@](C)(O)C[C@@H](C)CN(C)[C@H](C)[C@@H](O)[C@]1(C)O | 29.8 µM (active) and 36.1 µM (active) | 
38 | CC(C)C(=O)OCCOc1ccccc1 |  | 0.812% (inactive)
39 | CC1=C2[C@@H]([C@H](C)CC[C@H]2/C=C(\C)C(=O)O)[C@H](O)C1 |  | -0.722% (inactive)
40 | CC(=O)OCCC1CCCCC1 |  | 13.1% (inactive)
41 | CC(C)C1CCC(C(=O)N[C@H](Cc2ccccc2)C(=O)O)CC1 (stereo partly specified) |  | -8.25% (inactive)
42 | CCCCCCC(O)CCOC(C)=O (stereo unspecified) |  | 3.28% [at 260 µM] (inactive)
43 | CC(C)N(C)C |  | 11.3% (inactive)
44 | CC(C)COC(=O)COc1cc(Cl)c(Cl)cc1Cl |  | 1.42% (inactive)
45 | O=CNNC=O |  | 13.5% [at 95 µM] (inactive)
46 | C=CC(=O)NC(C)C |  | -0.0017% (inactive)
47 | CC1CCCC(=O)C1=O (stereo unspecified) |  | 0.0143% (inactive)
48 | O=c1[nH]c2cc(C(F)(F)F)c(N3CCOCC3)cc2n(CP(=O)(O)O)c1=O |  | 10.9% (inactive)
49 | O=P(O)(O)Oc1ccccc1 |  | 13.6% (inactive)
50 | CCC(CO)(CO)CO |  | -0.309% [at 95 µM] (inactive)
51 | O=C(Nc1ccc(C(=O)O)c(O)c1)c1ccccc1 |  | 2.63% (inactive)
52 | O=C(CCS)OCC(COC(=O)CCS)(COC(=O)CCS)COC(=O)CCS |  | 9.6% (inactive)
53 | CC[C@H]1OC(=O)[C@H](C)[C@@H](O[C@H]2C[C@@](C)(OC)[C@@H](O)[C@H](C)O2)[C@H](C)[C@@H](O[C@@H]2O[C@H](C)C[C@H](N(C)C)[C@H]2O)[C@](C)(O)C[C@@H](C)/C(=N\OCOCCOC)[C@H](C)[C@@H](O)[C@]1(C)O | inactive | 
54 | Cc1cccc2sc(N)nc12 |  | 0.0368% [at 95 µM] (inactive)

System: thyroid hormone receptor (rat, GH3 cells)
Assay: qHTS assay to identify small molecule agonists of the thyroid receptor (TR) signaling pathway (AID 743066; calls by dose curve)
Conditions: GH3.TRE-Luc cells, TR agonist luciferase, 24 h; series mostly up to 83.9 µM; activation: at the top concentration

Row | Structure (SMILES) | Potency | activation
55 | C=CC(=O)O | inactive | 
56 | CN1C(CSCC(F)(F)F)Nc2cc(Cl)c(S(N)(=O)=O)cc2S1(=O)=O (stereo unspecified) |  | -1.54% (inactive)
57 | CC(C)(C)S |  | -0.175% [at 95.2 µM] (inactive)
58 | CNc1c2c(nn1C)CCCC2 |  | 0.462% (inactive)
59 | O=C(O)c1cccc(Oc2ccccc2)c1 |  | -0.284% (inactive)
60 | COc1cc(NS(=O)(=O)c2ccc(N)cc2)nc(C)n1 |  | -0.0073% (inactive)
61 | O=C(NC(Cc1cc(=O)[nH]c2ccccc12)C(=O)O)c1ccc(Cl)cc1 (stereo unspecified) |  | 0.549% (inactive)
62 | CCCCCCCCCCCC(=O)OCC(O)CO (stereo unspecified) | inactive | 
63 | Cc1cn([C@H]2C[C@H](F)[C@@H](CO)O2)c(=O)[nH]c1=O |  | 2.1% (inactive)
64 | CC(C)(O)CCc1ccccc1 |  | -0.286% (inactive)
65 | CC(C)CC(O)CC(C)C |  | -0.0807% (inactive)
66 | Cc1ccc(N(CCO)CCO)cc1 |  | 1.43% (inactive)
67 | CCCCCCCCCCCCCCCC(=O)OCC |  | 0.307% (inactive)
68 | CC(C)(C)C1(CCc2ccc(Cl)cc2)CO1 (stereo unspecified) |  | -1.24% (inactive)
69 | Cc1ccc(S(=O)(=O)NC(=O)NC2CCCCC2)cc1 |  | 0.15% (inactive)
70 | O=C(O)CNC(=O)c1ccccc1I |  | 1.43% (inactive)
71 | ClC1=C(Cl)C1(Cl)Cl |  | 0.394% [at 95.2 µM] (inactive)
72 | OCC(CO)n1cnc(-c2ccc(F)cc2)c1-c1ccnc(Oc2ccccc2)n1 |  | -5.4% (inactive)
73 | CNC1CCCN(c2c(F)cc3c(=O)c(C(=O)O)cn(C4CC4)c3c2OC)C1 (stereo unspecified) |  | 0.249% (inactive)

Row | Structure (SMILES) | Potency | activation
74 | CC[C@H]1OC(=O)[C@H](C)[C@@H](O[C@H]2C[C@@](C)(OC)[C@@H](O)[C@H](C)O2)[C@H](C)[C@@H](O[C@@H]2O[C@H](C)C[C@H](N(C)C)[C@H]2O)[C@](C)(O)C[C@@H](C)CN(C)[C@H](C)[C@@H](O)[C@]1(C)O |  | -8.91% (inactive)
75 | CC(C)C(=O)OCCOc1ccccc1 |  | 0.652% (inactive)
76 | CC1=C2[C@@H]([C@H](C)CC[C@H]2/C=C(\C)C(=O)O)[C@H](O)C1 |  | 0.123% (inactive)
77 | CC(=O)OCCC1CCCCC1 |  | -0.4% (inactive)
78 | CC(C)C1CCC(C(=O)N[C@H](Cc2ccccc2)C(=O)O)CC1 (stereo partly specified) |  | -1.69% (inactive)
79 | CCCCCCC(O)CCOC(C)=O (stereo unspecified) |  | 0.469% [at 260 µM] (inactive)
80 | CC(C)N(C)C |  | 0.862% (inactive)
81 | CC(C)COC(=O)COc1cc(Cl)c(Cl)cc1Cl |  | -3.11% (inactive)
82 | O=CNNC=O |  | 1.73% [at 95.2 µM] (inactive)
83 | C=CC(=O)NC(C)C |  | 3.01% (inactive)
84 | CC1CCCC(=O)C1=O (stereo unspecified) |  | 1.86% (inactive)
85 | O=c1[nH]c2cc(C(F)(F)F)c(N3CCOCC3)cc2n(CP(=O)(O)O)c1=O |  | 1.14% (inactive)
86 | O=P(O)(O)Oc1ccccc1 |  | -0.232% (inactive)
87 | CCC(CO)(CO)CO |  | 0.0525% [at 95.2 µM] (inactive)
88 | O=C(Nc1ccc(C(=O)O)c(O)c1)c1ccccc1 |  | -0.418% (inactive)
89 | O=C(CCS)OCC(COC(=O)CCS)(COC(=O)CCS)COC(=O)CCS |  | 3.34% (inactive)
90 | CC[C@H]1OC(=O)[C@H](C)[C@@H](O[C@H]2C[C@@](C)(OC)[C@@H](O)[C@H](C)O2)[C@H](C)[C@@H](O[C@@H]2O[C@H](C)C[C@H](N(C)C)[C@H]2O)[C@](C)(O)C[C@@H](C)/C(=N\OCOCCOC)[C@H](C)[C@@H](O)[C@]1(C)O | inactive | 
91 | Cc1cccc2sc(N)nc12 |  | -1.64% [at 95.2 µM] (inactive)

Reference: PubChem BioAssay (Tox21)
